Reference: publication PMC5913336, “True equilibrium measurement of transcription factor-DNA binding affinities using automated polarization microscopy”

biological target: Oc (Drosophila melanogaster, UniProt P22810 52-141); assay: FP; 33 mM phosphate pH 7.0, 90 mM NaCl, 0.01% Tween 20, 0.1 mM DTT, 0.5% agarose; room temperature; conditions: tags: N-GST (pGEX-6P-1, kept); dsDNA, one strand shown
Sequence (P22810 52-141): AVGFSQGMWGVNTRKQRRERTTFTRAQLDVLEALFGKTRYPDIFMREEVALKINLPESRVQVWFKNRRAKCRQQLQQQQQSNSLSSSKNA

| Sequence | binding signal | Kd [nM] |
| --- | --- | --- |
| AGTCAATCCCCT | 340 Kd / Kd of best base at the position |  |
| AGCTAATCCCCT | 2.31 Kd / Kd of best base at the position |  |
| AGTTTATCCCCT | 1.7 Kd / Kd of best base at the position |  |
| AGTTAATCCCCC | 1.11 Kd / Kd of best base at the position |  |
| AGTTAATTCCCT | 123 Kd / Kd of best base at the position |  |
| AGTAAATCCCCT | 19.8 Kd / Kd of best base at the position |  |
| AGTGAATCCCCT | 176 Kd / Kd of best base at the position |  |
| AGTTATTCCCCT | 16.4 Kd / Kd of best base at the position |  |
| AGTTAATCCACT | 1.54 Kd / Kd of best base at the position |  |
| AGTTAATCCGCT | 1.09 Kd / Kd of best base at the position |  |
| ACTTAATCCCCT | 1.03 Kd / Kd of best base at the position |  |
| AGATAATCCCCT | 183 Kd / Kd of best base at the position |  |
| AGTTCATCCCCT | 177 Kd / Kd of best base at the position |  |
| AGTTGATCCCCT | 15.1 Kd / Kd of best base at the position |  |
| AGTTAATCCCCA | 1.11 Kd / Kd of best base at the position |  |
| AGTTAATGCCCT | 140 Kd / Kd of best base at the position |  |
| AGTTAATCCCTT | 1.11 Kd / Kd of best base at the position |  |
| AGTTAATCACCT | 7.07 Kd / Kd of best base at the position |  |
| AGTTAGTCCCCT | 6.2 Kd / Kd of best base at the position |  |

| Sequence | binding signal | Kd [nM] |
| --- | --- | --- |
| AGTTAACCCCCT | 60 Kd / Kd of best base at the position |  |
| AGTTAATCGCCT | 6.1 Kd / Kd of best base at the position |  |
| AGTTAATCCCCG | 1.11 Kd / Kd of best base at the position |  |
| CGTTAATCCCCT | 2.09 Kd / Kd of best base at the position |  |
| ATTTAATCCCCT | 2.15 Kd / Kd of best base at the position |  |
| AGTTAATCTCCT | 3.07 Kd / Kd of best base at the position |  |
| AGGTAATCCCCT | 3.1 Kd / Kd of best base at the position |  |
| TGTTAATCCCCT | 3.64 Kd / Kd of best base at the position |  |
| AGTTAATCCCCT |  | ~3.8 |
| AGTTAATACCCT | 251 Kd / Kd of best base at the position |  |
| AGTTAAGCCCCT | 18 Kd / Kd of best base at the position |  |
| AGTTAATCCCGT | 1.2 Kd / Kd of best base at the position |  |
| AGTTAATCCCAT | 1.11 Kd / Kd of best base at the position |  |
| AGTTAAACCCCT | 93.6 Kd / Kd of best base at the position |  |
| AGTTACTCCCCT | 12 Kd / Kd of best base at the position |  |
| GGTTAATCCCCT | 1.35 Kd / Kd of best base at the position |  |
| AATTAATCCCCT | 2.08 Kd / Kd of best base at the position |  |
| AGTTAATCCTCT | 1.44 Kd / Kd of best base at the position |  |
